# Measurements: PubChem BioAssay AID1159580 (chemical genetic matrix, 2015)
# Screen size: about 5,500 compounds; about 2,000 (36%) were called active. About 18% were inconclusive and are not listed. The list shows a part of the results. Unmarked numbers belong to inactive results. Cut-off read from the data, not from the text of the source: active = normalized growth mostly below about 0.91 (no sharp cut-off); inconclusive = no clear call, values can overlap the other calls; inactive = mostly above about 0.92.
# Test: chemical genetic growth profiling, strain panel (AID 1159580);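 note: tested at 20 µM; growth read once vehicle control cultures reached saturation at 30 °C; 1 = growth at the plate median or of vehicle wells; lower values mean less growth of the strain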
# Conditions: S. cerevisiae deletion strains, growth OD
smiles,measurement,setting,value
O=C1c2ccc(O)cc2O[C@H](c2cc(O)c(O)c(O)c2)[C@H]1O,normalized growth,"locus YBR021W, strain FUR4, hits give low values",1
same,normalized growth,"locus YBR229C, strain ROT2, hits give low values",0.992
same,normalized growth,"locus YCL029C, strain bik1, hits give low values",1.02
same,normalized growth,"locus YDL035C, strain GPR1, hits give low values",1
same,normalized growth,"locus YDL074C, strain BRE1, hits give low values",0.939
same,normalized growth,"locus YDL101C, strain DUN1, hits give low values",0.93
same,normalized growth,"locus YDL185W, strain tfp1, hits give low values",0.999
same,normalized growth,"locus YDL192W, strain arf1, hits give low values",1.01
same,normalized growth,"locus YDR101C, strain arx1, hits give low values",1
same,normalized growth,"locus YDR162C, strain NBP2, hits give low values",1.03
same,normalized growth,"locus YDR318W, strain mcm21, hits give low values",1
same,normalized growth,"locus YDR388W, hits give low values",1.01
same,normalized growth,"locus YDR502C, strain sam2, hits give low values",1.02
same,normalized growth,"locus YEL061C, strain CIN8, hits give low values",0.999
same,normalized growth,"locus YER110C, hits give low values",1.02
same,normalized growth,"locus YER155C, strain BEM2, hits give low values",1.04
same,normalized growth,"locus YER167W, strain BCK2, hits give low values",1.04
same,normalized growth,"locus YGL078C, strain dbp3, hits give low values",1.01
same,normalized growth,"locus YGL086W, strain mad1, hits give low values",1.01
same,normalized growth,"locus YGL248W, strain PDE1, hits give low values",1
same,normalized growth,"locus YGR135W, strain pre9, hits give low values",1.01
same,normalized growth,"locus YGR252W, strain gcn5, hits give low values",0.972
same,normalized growth,"locus YHR030C, strain SLT2, hits give low values",1.01
same,normalized growth,"locus YHR079C, strain IRE1 (second series), hits give low values",1.02
same,normalized growth,"locus YHR094C, strain hxt1, hits give low values",1.02
same,normalized growth,"locus YHR129C, strain ARP1, hits give low values",0.997
same,normalized growth,"locus YHR200W, strain rpn10, hits give low values",0.982
same,normalized growth,"locus YIL066C, strain RNR3, hits give low values",0.99
same,normalized growth,"locus YIL073C, strain SPO22, hits give low values",1.07
same,normalized growth,"locus YIL125W, strain kgd1, hits give low values",1
same,normalized growth,"locus YIR030C, strain dcg1, hits give low values",1.03
same,normalized growth,"locus YJL095W, strain BCK1, hits give low values",0.884
same,normalized growth,"locus YJL134W, strain LCB3, hits give low values",1.01
same,normalized growth,"locus YJL168C, strain set2, hits give low values",1
same,normalized growth,"locus YJL187C, strain SWE1 (second series), hits give low values",0.853 (active)
same,normalized growth,"locus YJR043C, strain POL32, hits give low values",0.998
same,normalized growth,"locus YJR075W, strain HOC1, hits give low values",1.04
same,normalized growth,"locus YKL009W, strain mrt4, hits give low values",1.06
same,normalized growth,"locus YKL068W, hits give low values",1.02
same,normalized growth,"locus YKL085W, strain MDH1 (second series), hits give low values",1.01
same,normalized growth,"locus YKL085W, strain MDH1, hits give low values",1.01
same,normalized growth,"locus YKL190W, strain CNB1, hits give low values",1.01
same,normalized growth,"locus YKR001C, strain vps1, hits give low values",1
same,normalized growth,"locus YLR039C, strain RIC1, hits give low values",1.04
same,normalized growth,"locus YLR058C, strain SHM2, hits give low values",0.92
same,normalized growth,"locus YLR102C, strain apc9, hits give low values",1.01
same,normalized growth,"locus YLR262C, strain YPT6, hits give low values",1.06
same,normalized growth,"locus YLR268W, strain sec22, hits give low values",1.01
same,normalized growth,"locus YLR330W, strain CHS5, hits give low values",1.03
same,normalized growth,"locus YLR342W, strain FKS1 (second series), hits give low values",0.95
same,normalized growth,"locus YLR371W, strain rom2, hits give low values",0.992
same,normalized growth,"locus YLR418C, strain cdc73, hits give low values",1.01
same,normalized growth,"locus YML016C, strain PPZ1, hits give low values",0.987
same,normalized growth,"locus YML032C, strain rad52, hits give low values",1.06
same,normalized growth,"locus YML124C, strain tub3, hits give low values",1.02
same,normalized growth,"locus YMR078C, strain ctf18, hits give low values",1.03
same,normalized growth,"locus YMR223W, strain ubp8, hits give low values",1.03
same,normalized growth,"locus YMR307W, strain GAS1, hits give low values",1.02
same,normalized growth,"locus YNL067W, strain RPL9B, hits give low values",1.01
same,normalized growth,"locus YNL153C, strain GIM3, hits give low values",0.947
same,normalized growth,"locus YNL233W, strain BNI4, hits give low values",1.02
same,normalized growth,"locus YNL250W, strain rad50, hits give low values",1.01
same,normalized growth,"locus YNL271C, strain bni1, hits give low values",1.01
same,normalized growth,"locus YNL298W, strain CLA4, hits give low values",0.996
same,normalized growth,"locus YNL307C, strain MCK1, hits give low values",1
same,normalized growth,"locus YNL322C, strain KRE1, hits give low values",1.01
same,normalized growth,"locus YNR052C, strain pop2, hits give low values",0.967
same,normalized growth,"locus YOL012C, strain htz1",0.815
same,normalized growth,"locus YOL147C, strain pex11, hits give low values",1.01
same,normalized growth,"locus YOR061W, strain CKA2, hits give low values",1
same,normalized growth,"locus YOR069W, strain VPS5, hits give low values",1.01
same,normalized growth,"locus YOR136W, strain idh2, hits give low values",1.05
same,normalized growth,"locus YOR144C, strain elg1, hits give low values",1.02
same,normalized growth,"locus YOR184W, strain ser1, hits give low values",1.02
same,normalized growth,"locus YOR316C, strain cot1, hits give low values",1.01
same,normalized growth,"locus YPL055C, strain LGE1, hits give low values",1.02
same,normalized growth,"locus YPR119W, strain clb2, hits give low values",1
same,normalized growth,"locus YPR141C, strain kar3, hits give low values",1.01
same,normalized growth,"locus YPR163C, strain tif3, hits give low values",1.01
same,normalized growth,"locus YPR167C, strain met16, hits give low values",1.03
same,normalized growth,"strain wtn01, hits give low values",1.01
